High-throughput results deposited in PubChem BioAssay by National Center for Advancing Translational Sciences (NCATS).
An excerpt weighted towards active compounds, which were near 4.2% of everything screened.
Hsp90 Hop PPI: changes Hsp90-Hop TPR2A binding signal, up or down; Potency, µM (highest dose often 57 µM); 71,000 tested, 0.44% active; AlphaScreen TPR2A-His6 binding biotin-Hsp90 C-terminal peptide; AID 595; active = well fitted curve in either direction with a large enough effect; inconclusive = small, poorly fitted or top-dose-only effect, or another doubt
YjeE inh: inhibitors of E. coli YjeE (TsaE); P0AF67; purified YjeE enzyme, qHTS inhibition assay; Potency, µM; 71,000 tested, 0.05% active; AID 605
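Fluorescence polarization of a BODIPY Texas Red–ADP probe (2 uM) bound to purified YjeE (10 uM) was read after 15 min room-temperature incubation with compounds. Loss of polarization marks inhibitors; ADP serves as titrated control.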
Pol III holo inh: inhibitors of bacterial DNA polymerase III holoenzyme. reconstituted DNA polymerase III holoenzyme replication, biochemical. Potency, µM (doses to about 57.1 µM). 71,000 tested, 0.25% active. AID 603
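Reconstituted *E. coli* holoenzyme (0.35 nM Pol III, 1 nM beta, 154 nM SSB, 2 nM primase) was preincubated with compound for 15 min at RT. Synthesis on 1.4 nM ssM13Gori ran 35 min, then was stopped with PicoGreen/EDTA and read as dsDNA fluorescence.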
Tau fil binding: tau filament binding. recombinant tau filaments, thioflavin S fluorescence, 15 h; filaments grown with octadecylsulfate alongside compound. AID 596. 71,000 tested, 2% active. P10636. Potency, µM (highest dose often 57.1 µM);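 also: actives lower thioflavin S fluorescence by blocking filaments or displacing dye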
Target sequence (P10636 whole entry, looked up): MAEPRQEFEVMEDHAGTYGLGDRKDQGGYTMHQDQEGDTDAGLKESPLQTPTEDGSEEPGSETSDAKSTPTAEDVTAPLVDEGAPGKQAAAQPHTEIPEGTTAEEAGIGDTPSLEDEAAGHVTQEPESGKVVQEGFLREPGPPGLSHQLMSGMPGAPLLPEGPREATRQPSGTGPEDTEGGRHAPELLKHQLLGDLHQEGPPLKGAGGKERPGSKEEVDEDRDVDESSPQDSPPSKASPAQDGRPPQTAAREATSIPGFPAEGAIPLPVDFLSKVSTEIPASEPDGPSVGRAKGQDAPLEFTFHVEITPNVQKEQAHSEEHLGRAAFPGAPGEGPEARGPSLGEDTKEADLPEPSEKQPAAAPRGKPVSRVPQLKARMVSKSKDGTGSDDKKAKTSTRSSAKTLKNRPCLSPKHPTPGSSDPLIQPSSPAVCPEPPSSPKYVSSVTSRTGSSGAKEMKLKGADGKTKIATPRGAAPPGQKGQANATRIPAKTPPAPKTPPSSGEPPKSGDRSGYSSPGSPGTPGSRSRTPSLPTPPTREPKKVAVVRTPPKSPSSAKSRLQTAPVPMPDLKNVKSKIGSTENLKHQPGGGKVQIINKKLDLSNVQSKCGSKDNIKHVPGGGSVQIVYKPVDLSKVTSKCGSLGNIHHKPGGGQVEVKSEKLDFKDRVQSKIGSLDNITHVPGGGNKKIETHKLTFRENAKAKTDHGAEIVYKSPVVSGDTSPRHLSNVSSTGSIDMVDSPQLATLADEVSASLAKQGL
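Quantitative HTS: thioflavine S signal from ODS-induced tau filaments, excited at 450 nm, emission 510 nm. Conditions: 1 uM tau, 30 uM ODS, 15 h at 37 C, pH 7.4.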
15-hLO inh: blocks human 15-lipoxygenase activity; 74,000 tested, 1.4% active; P16050; purified 15hLO-1, xylenol orange hydroperoxide absorbance; AID 887; Potency, µM (highest dose often 57.1 µM), hits mostly inhibitors; also: nearly all actives have a fitted effect of over 55% in size
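Hydroperoxide formed from arachidonic acid (50 uM) by purified human 15hLO-1 (40 nM) oxidizes ferrous iron, and the ferric-xylenol orange complex is read at 573 versus 405 nm. Compounds were preincubated 15 min; reaction ran 6 min at room temperature.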
ERK AVP inh: vasopressin-driven ERK pathway inhibition. Potency, µM (series often up to 57.5 µM), actives largely listed as inhibitors. 72,000 tested, 0.99% active. HEK293-V1b, vasopressin-stimulated pERK AlphaScreen. AID 995; also: nearly all actives have a fitted effect of over 55% in size
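HEK293 cells stably expressing V1b receptor, preincubated 30 min at 37 °C with compound, then stimulated 5 min with 25 nM vasopressin. Phospho-ERK by AlphaScreen SureFire after 5 h RT; normalized to DMSO and vasopressin; AC50 by Hill fit.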
Hits are given with their value; n = inactive; u = inconclusive; x = no result shown; ! = a repeat was not active; [ ] = another dose, or the depositor's remark. Unless noted, calls follow the shape of the dose curve; as a rule, active = well fitted curve in the direction sought with a large enough effect; inconclusive = small, poorly fitted or top-dose-only effect, or another doubt; inactive = no such curve, though single readings can be large; an effect the other way counts as inactive or inconclusive.

SMILES | Hsp90 Hop PPI | YjeE inh | Pol III holo inh | Tau fil binding | 15-hLO inh | ERK AVP inh
CCOc1ccc(OCC)c(NS(=O)(=O)c2cccc3nsnc23)c1 | n | n | n | 25µM | n | n
COc1ccc(-c2nnc3n2N=C(c2ccccc2)CS3)cc1OC | n | n | n | n | n | n
Cc1nn(-c2ccc(S(=O)(=O)O)cc2)c(O)c1N=Nc1ccc(-c2ccc(N=Nc3ccc4c(S(=O)(=O)O)cc(S(=O)(=O)O)c(N)c4c3O)c(O)c2)cc1O.[Cu].[Cu] | n[11 µM] | u | 1.26µM | n[11.4 µM] | 3.98µM | n[11.5 µM]
CNCCCC1c2ccccc2C=Cc2ccccc21 | n | n | n | 5µM! | n | n
N#Cc1ccc(CN2CC3(CCN(C(=O)c4cccc(F)c4)CC3)C2)cc1 | n | n | n | n | n | n
Cc1csc(NC(=O)CCCSc2nc3ccccc3s2)n1 | n | n | n | n | n | 16µM
CC(=O)c1cccc(NC(=O)C2CCN(S(=O)(=O)c3c(C)n[nH]c3C)CC2)c1 | n | n | n | 25µM | n | u
CCOC(=O)N1CCC(NC(=O)CCC(=O)N2CC(C)Oc3ccccc32)CC1 (stereo not drawn) | n | n | n | n | n | n
CCOC(=O)Nc1ccc(S(=O)(=O)Nn2cnnc2)cc1 | n | n | n | n | n | n
Clc1cnccn1 | n | n | n | n | n | n
O=C(O)CCc1c2ccc(=O)c(O)c-2oc2c(O)c(O)ccc12 | u | n | 0.0794µM | 3.16µM | 3.16µM | n[11.5 µM]
O=C(Nc1ccc2c(c1)OCO2)c1cc2ncc(Br)cn2n1 | n | n | n | 25µM | n | u
CC(NC(=O)c1cccc(C(F)(F)F)c1)C1CCCO1 (stereo not drawn) | n | n | n | n | n | n
N#CC1=C(SCC(=O)c2cc3ccccc3oc2=O)NC(=O)C(C#N)C12CCCC2 (stereo not drawn) | n | n | n | n | u | 25µM
CCOC(=O)c1c(C)c(C(=O)NCCOC)c(C)n1CC | n | n | n | n | n | u
CC(C)Cc1cc(C(=O)Nc2ccc3c(c2)OCO3)no1 | n[2.3 µM] | n | n | n | n | n
COC(=O)Cc1c(C)c2ccc(OC(=O)c3ccco3)cc2oc1=O | n | n | n | n | n | 4µM
N#CC1=C(N)N2C(=C(C#N)C13CCCCC3)SC1CCCCC12O (stereo not drawn) | n | n | n | n | 20µM | u
Cc1cc(C)nc(Nc2ccc(N3CCCC3)cc2)n1 | u | n | n | 16µM | u | u
S=C(Nc1ccccn1)c1ccccn1 | 10µM | n | n | 25µM | n | n
NS(=O)(=O)c1ccc(CCNC(=O)CNC(=O)C2CCCCC2)cc1 | n | n | n | n | n | n
c1ccc(-c2ccc(N3CC4(CCNCC4)C3)cc2)cc1 | u | n | n | 13µM | n | u
O=C1C[C@H]2OCC=C3CN4CC[C@@]5(C(=O)O)[C@H](N1)[C@H]2[C@H]3C[C@H]45 | n[11 µM] | n | n[11.4 µM] | n[11.4 µM] | n[11.4 µM] | n[11.5 µM]
O=C(CSc1nc2ccccc2c(=O)[nH]1)c1ccc(O)c(O)c1 | n | n | u | n | u | 16µM
CCCCOCCCNC(=O)Cc1cccs1 | n[11 µM] | n | n[11.4 µM] | n[11.4 µM] | n[11.4 µM] | n
SMILES | Hsp90 Hop PPI | YjeE inh | Pol III holo inh | Tau fil binding | 15-hLO inh | ERK AVP inh
CCOC(=O)c1c(C)c(C(=O)Nc2ccc(N(C)C)cc2)c(C)n1CC | n | n | n | 16µM | n | u
CC(=O)Nc1cccc(C(=O)Oc2cccc(C)c2)c1O | u | n | n | n | 16µM | n
Cc1nc(NC2CCCCC2)c2nc(-c3ccccc3)n(CCCN(C)C)c2n1 | n | n | n | n | n | n
O=C(Nc1ccc(Nc2ccccc2)cc1)N1CCOCC1 | n | n | n | 16µM | n | n
CCN1C(=O)/C(=C/N(C)c2ccccc2)OC1=S | n | n | n | n | 7.9µM | n
COc1ccc(C2=NO[C@@H]3C(=O)N(c4ccc(C)cc4C)C(=O)[C@H]23)cc1OC | n | n | n | n | n | n
Clc1nccc2c1ccc1ccccc12 | x | x | x | x | n | u
Cc1cc(C)n2nc(C(=O)Nc3ccccc3N3CCOCC3)nc2n1 | n | n | n | n | n | n
Cc1ccc(Cn2c(N3CCCCCC3)nc3c2c(=O)[nH]c(=O)n3C)cc1 | n | n | n | n | n | 15.8µM
CSc1nsc(SCC(=O)Nc2ccc3c(c2)OCCO3)n1 | n | n | n | n | n | n
COc1ccc(C(=O)NCC(c2cccnc2)N2CCN(c3ccccc3OC)CC2)cc1OC (stereo not drawn) | n | n | n | n | n | x
O=C(CSc1nc2scc(-c3ccco3)c2c(=O)n1-c1ccccc1)N1CCOCC1 | n | n | n | n | 1.6µM | u
COC(=O)C/C=C\[C@@H](C)[C@@H](/C=N\OC[C@@H](O)[C@H]1O[C@H]2OC(C)(C)O[C@H]2[C@@H]1O)OC | x | x | x | x | n[11.4 µM] | n[11.5 µM]
Cc1nc(NC2=NCN(Cc3ccc4c(c3)OCO4)CN2)nc2ccccc12 | n | n | n | n | n | n
Cc1cc(C)n(-c2nc(Nc3ccccc3)nc(-n3nc(C)cc3C)n2)n1 | n | n | n | n | n | n
CC(C)c1ccccc1OCCCCCNCCO | n | n | n | 13µM | n | n
c1ccc(-c2nc3nonc3nc2-c2ccccc2)cc1 | u | n | n | u | n | 13µM
C/C=C(/C(=C/C)c1ccc(O)cc1)c1ccc(O)cc1 | x | x | x | x | 25µM | n
COC(=O)CSc1nc2c(c(=O)n(C)c(=O)n2C)n1CCCc1ccccc1 | n | n | n | n | n | n
Cc1ccc2nc(NC(=O)C3CCN(S(=O)(=O)c4cccs4)CC3)sc2c1 | n | n | n | n | n | 25µM
Cc1ccc(-c2c3c([nH]c(=S)c2C#N)CCCC3)o1 | n | n | n | u | 10µM | n
CN(C)C=Nc1ncc2c([nH]c3ccccc32)c1C#N | n | n | n | n | u | 25µM
Cc1ccsc1C1C=C(c2cccc(Br)c2)Nc2ncnn21 (stereo not drawn) | n | n | n | n | 16µM | n
C/C=C/OC(=O)NC(c1ccccc1)[C@@]1(C(=O)OCC)CCCC1=O (stereo partly drawn) | x | x | x | x | n[11.4 µM] | n[11.5 µM]
C1=CC2c3ccccc3NC(c3ccncc3)C2C1 (stereo not drawn) | u | n | n | 7.9µM | u | u
SMILES | Hsp90 Hop PPI | YjeE inh | Pol III holo inh | Tau fil binding | 15-hLO inh | ERK AVP inh
CC1(C)CC(=O)C2=C(C1)OC1=C(C(=O)CC(C)(C)C1)C2c1ccc(O)cc1O | n[11 µM] | u | n[11.4 µM] | n[11.4 µM] | 3.2µM | 10µM
N#CC(C#N)=c1ccc2c(c1)NC1(CCCCC1)N=2 | n | n | n | n | n | 16µM
COc1ccc(-c2cn3cccnc3n2)cc1NC(=O)C1CC1 | n | n | n | n | n | n
CC(=O)Nc1ccc2c(c1)/C(=C/c1ccc([N+](C)(C)C)cc1)c1ccccc1-2 | n[11 µM] | n | n[11.4 µM] | 3.2µM | n[11.4 µM] | n[11.5 µM]
CCC(CC)COC(=O)C(C#N)c1nc2ccccc2nc1N1CCOCC1 (stereo not drawn) | n | n | n | 3.16µM | n | n
CC(=O)Oc1cccc(N2C(=O)C3C4C=CC(C4)C3C2=O)c1 (stereo not drawn) | n[11 µM] | n | n[11.4 µM] | n[11.4 µM] | n[11.4 µM] | n
COc1ccc(N2CCC(CNC(=O)Nc3ccc(OC)cc3OC)C2)cc1 (stereo not drawn) | u | n | n | 20µM | u | n
Cc1[nH]nc(-c2ccc(O)cc2O)c1-c1ccc(Cl)cc1 | n | n | n | n | u | u
COCc1cc(=O)n2c(-c3ccc(C)cc3)n[nH]c2n1 | n | n | n | 16µM | n | x
